From PubChem
Sampled rows, rich in hits. Any-hit rate of the full collection: about 8.1%.
Epigenetic derep: epigenetic control regulation, reporter derepression; 280,000 tested, 0.2% active; murine LDR cells, GFP reporter derepression, 30 h; Potency, µM (doses to about 53.9 µM), most hits filed as activators; further: nearly all actives have a fitted effect of over 60% in size
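Murine LDR cells carrying a silenced, genomically integrated CMV-driven GFP reporter were exposed to compound for 30 hours at 37 C. After PBS washes, GFP-positive cells (20–120 um objects) were counted by laser-scanning microplate cytometry.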
ClpP mod: qHTS Assay for Activators of ClpP; ATP-dependent Clp protease proteolytic subunit (Bacillus subtilis (strain 168)), P80244; purified B. subtilis ClpP, FRET peptide cleavage, 20 min; Potency, µM (doses to about 57.5 µM); 340,000 tested, 1.9% active; active means well fitted falling curve with a large enough effect; inconclusive means small, poorly fitted or top-dose-only effect; inactive means no such curve, though single readings can be large or run the other way; further: the source files actives as falling curves though it sought activators and does not explain the sign; nearly all actives have a fitted effect of over 65% in size
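ClpP 10 microg/mL final, pH 8 Tris/KCl buffer with BSA, glycerol, Tween-20; compound pinned in; FRET-FV substrate; RT 20 min; Ex320/Em430; ΔFRET vs ADEP 5.8 microM, DMSO, no enzyme.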
VP16 counter: inhibits Gal4-VP16 luciferase reporter, ROR gamma counter-screen. AID 2546. Potency, µM (series often up to 53.6 µM), most hits filed as inhibitors. 310,000 tested, 3.5% active. Drosophila S2 Gal4-VP16 UAS-luciferase, luminescence, 20 h;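 further: Gal4-VP16 expression switched on by copper sulfate through the metallothionein promoter; nearly all actives have a fitted effect of over 50% in size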
PINK1 expr mod: modulators of PINK1 expression | PINK1 immunofluorescence, high-content cytometry, 24 h | Potency, µM (series often up to 76.6 µM), actives largely listed as activators | 410,000 tested, 0.2% active | AID 624263; active means well fitted activation curve with a large enough effect; inconclusive means small, poorly fitted or top-dose-only effect; cell line not stated here; further: nearly all actives have a fitted effect of over 65% in size
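Stable cell line, 250 cells/well, 12 h attachment; compounds pinned at 5 concentrations, 24 h; CCCP control. Fixed with nuclear dye, primary antibodies 12 h at 10 degrees C, secondary plus cell stain; laser-scanning cytometer read.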
RORgamma inh: inhibitors of mouse ROR gamma transcriptional activity | Drosophila S2 Gal4-RORgamma UAS-luciferase reporter, 20 h | Potency, µM (top dose mostly 53.6 µM), hits mostly inhibitors | 310,000 tested, 5.4% active; further: nearly all actives have a fitted effect of over 60% in size
Target sequence (P51450 whole entry, looked up, the tested form may be a part): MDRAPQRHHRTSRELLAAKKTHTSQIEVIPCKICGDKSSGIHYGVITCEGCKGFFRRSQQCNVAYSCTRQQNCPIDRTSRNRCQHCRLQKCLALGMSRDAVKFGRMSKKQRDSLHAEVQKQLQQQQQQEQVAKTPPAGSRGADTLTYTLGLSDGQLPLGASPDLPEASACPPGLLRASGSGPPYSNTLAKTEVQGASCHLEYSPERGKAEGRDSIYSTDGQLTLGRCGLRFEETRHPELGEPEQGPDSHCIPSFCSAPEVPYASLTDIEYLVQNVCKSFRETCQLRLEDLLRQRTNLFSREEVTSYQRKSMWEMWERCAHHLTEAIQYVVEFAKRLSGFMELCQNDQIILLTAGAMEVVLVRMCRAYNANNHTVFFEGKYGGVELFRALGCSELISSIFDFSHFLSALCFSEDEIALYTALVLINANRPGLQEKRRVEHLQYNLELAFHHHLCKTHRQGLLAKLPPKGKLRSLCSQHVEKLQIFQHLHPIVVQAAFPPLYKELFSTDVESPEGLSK
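Using a luciferase readout, inhibitors were identified by reduced reporter activity in Drosophila cells coexpressing a copper-inducible Gal4–ROR gamma fusion and UAS-driven Photinus luciferase, incubated 20 hr after 700 uM copper sulfate.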
Sfp PPTase inh: Sfp phosphopantetheinyl transferase inhibition; 310,000 tested, 3.5% active; Biochemical Sfp PPTase activity, qHTS; Potency, µM, usual class: inhibitors;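 further: the enzyme is Sfp with the accession as filed and its product quenches rhodamine fluorescence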
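Reaction rates are the 30-min fluorescence difference (ex 525, em 598 nm) in wells containing 15 nM Sfp, 5 uM rhodamine-CoA and 12.5 uM BHQ-2-YbbR at pH 7.6 with 10 mM MgCl2.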
Of the large screens only hits and unclear results are named; the others gave an inactive call. Unless noted, the call rests on the fitted dose curve; in most records, active means well fitted curve in the direction sought with a large enough effect; inconclusive means small, poorly fitted or top-dose-only effect, or another doubt; inactive means no such curve, though single readings can be large; an effect the other way counts as inactive or inconclusive.

COc1cccc(-c2nc3cc4c(cc3cc2CN(C(=O)c2cc(C)nn2C)C2CC2)CCC4)c1OC	none (no result: Epigenetic derep, ClpP mod, VP16 counter, RORgamma inh, Sfp PPTase inh)
Cc1cc(C)c(C)c(OCC(=O)NCC2CCCO2)c1 (centres undefined)	none
COc1ccc(NS(=O)(=O)c2ccc(-c3coc(C)n3)cc2)cc1OC	VP16 counter 1.41µM, RORgamma inh inconclusive (no result: Epigenetic derep)
COc1ccccc1C1CN(Cc2cccc3c2OCO3)Cc2ccccc2O1 (centres undefined)	none (no result: Epigenetic derep, ClpP mod, VP16 counter, RORgamma inh, Sfp PPTase inh)
OC(COCC(F)(F)C(F)(F)C(F)(F)C(F)F)Cn1c2ccccc2c2ccccc21 (centres undefined)	VP16 counter 5µM, RORgamma inh inconclusive
O=C(NCCN1CCOCC1)c1cc(-c2ccc(F)cc2)nc2ccccc12	ClpP mod 25µM (no result: Epigenetic derep, VP16 counter, RORgamma inh, Sfp PPTase inh)
Cc1ccc(NC(=S)NCC2CCCO2)cc1C (centres undefined)	VP16 counter 10µM, RORgamma inh inconclusive
Cn1c(N)c(-c2nc3cccnc3n2C)sc1=S	none
N#C/C(=C\c1c(Oc2ccc(F)cc2)nc2ccccn2c1=O)c1nc2ccccc2s1	none (no result: VP16 counter, RORgamma inh, Sfp PPTase inh)
Cc1ccc(NC(=S)c2ccccc2)cc1	VP16 counter inconclusive, RORgamma inh 11.2µM
CN(C)c1ccc(/C=C/c2ccnc3ccc(N)cc23)cc1	none (no result: Epigenetic derep, VP16 counter, RORgamma inh, Sfp PPTase inh)
CCOC(=O)C1=C(C)NC(=O)C1CC(=O)Nc1ccccc1 (centres undefined)	VP16 counter inconclusive, Sfp PPTase inh 79µM (no result: ClpP mod, PINK1 expr mod)
Oc1ccc(/C=N/N2CCOCC2)c(O)c1O	Sfp PPTase inh 10µM (no result: ClpP mod)
Cc1ccc(O)c(NC(=O)c2nc3nc(C)cc(C(F)F)n3n2)c1	none (no result: VP16 counter, RORgamma inh, Sfp PPTase inh)
N#Cc1c(NC(=O)C2CC(c3ccccc3O)=NO2)sc2c1CCC2 (centres undefined)	VP16 counter inconclusive, RORgamma inh inconclusive, Sfp PPTase inh 25µM
Cc1ccc(C(=O)Nc2cnn(-c3ccc(C(=O)N(C)Cc4n[nH]c5c4CCCC5)cc3)c2)c(C)c1	none (no result: Epigenetic derep, ClpP mod, VP16 counter, RORgamma inh, Sfp PPTase inh)
CCCCC(=O)Nc1ccc(NC(=S)NC(=O)CC)cc1OC	RORgamma inh 13µM
C=CCSc1nnc(C2CCCN(Cc3ccccc3O)C2)n1C (centres undefined)	none (no result: Epigenetic derep, ClpP mod, VP16 counter, RORgamma inh, Sfp PPTase inh)
Cc1cccc(-n2cc[nH]c2=S)c1	VP16 counter inconclusive, RORgamma inh 7.9µM, Sfp PPTase inh 56µM
CS(=O)c1ccccc1O (centres undefined)	RORgamma inh 11µM
CC[C@H](C)[C@H](NC(=O)[C@@H](NC(=O)CNC(=O)[C@@H](N)CC(C)C)[C@@H](C)O)C(=O)N1CCC[C@H]1C(=O)NCC(=O)O	none (no result: Epigenetic derep, ClpP mod, PINK1 expr mod)
c1csc(Cn2c(-c3cccs3)nc3ccccc32)c1	ClpP mod 32µM, VP16 counter inconclusive, RORgamma inh inconclusive, Sfp PPTase inh inconclusive
O=C(CCCn1c(=O)c2cccn2c2ccccc21)NCc1ccccc1Br	none (no result: VP16 counter, RORgamma inh, Sfp PPTase inh)
Cc1c(C(=O)OCc2ccccc2)[nH]c2c1C(=O)CC(c1ccco1)C2 (centres undefined)	VP16 counter inconclusive, Sfp PPTase inh 40µM
CCOc1ccc(NC(=O)C2CCCN(S(=O)(=O)c3c(C)noc3/C=C/N(C)C)C2)cc1 (centres undefined)	none (no result: VP16 counter, RORgamma inh, Sfp PPTase inh)
C/C(=N\NC(=O)c1ccc(O)cc1)c1ccc2c(c1)OCCO2	none (no result: Epigenetic derep, VP16 counter, RORgamma inh, Sfp PPTase inh)
O=C(NC(=S)NC1CCCc2ccccc21)c1ccc(F)cc1 (centres undefined)	VP16 counter 16µM, RORgamma inh 8.9µM (no result: Epigenetic derep)
O=C(Nc1nnc(SCC(=O)N2CCOCC2)s1)C1CC(=O)N(c2ccccc2)C1 (centres undefined)	none (no result: Epigenetic derep, ClpP mod)
COC(=O)c1ccc(CSc2nc(C(F)(F)F)c3c(c2C#N)CCC3)o1	Sfp PPTase inh 56µM
O=C(Nc1cccc(C(F)(F)F)c1)c1cccnc1NCCO	none (no result: Epigenetic derep, ClpP mod)
CC(C)(C)c1ccc(-c2c(C#N)c(N)nc3c2CCCC3)s1	ClpP mod 32µM
